Compounds without any hit were thinned out: in the full panel of roughly 79,000, 15% have a hit. Activity calls are given as the source filed them. Rule as the data show it: active = growth inhibition above about 70%; inactive = the rest.
Assays:
[1] = NCI Yeast Anticancer Drug Screen. Data for the rad50 strain (AID 155);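 also: 0% = growth of vehicle-only cultures of the same strain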; conditions: S. cerevisiae rad50 strain growth inhibition; at 50.0 µM; active compounds read high
How it was run: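 Cells are treated with compound, grown, and their growth is then scored against vehicle-only cultures of the same repair-deficient yeast strain.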

[2] = NCI Yeast Anticancer Drug Screen. Data for the mec2-1 strain (AID 157); conditions: S. cerevisiae mec2-1 strain, at 50.0 µM, active compounds read high
How it was run: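 Cells of the genetically defined mec2-1 yeast strain are incubated with test compound. Inhibition of growth is calculated against vehicle-treated controls.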

[3] = NCI Yeast Anticancer Drug Screen. Data for the sgs1 mgt1 strain (AID 161);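 also: 0% = growth of cultures given vehicle only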; conditions: S. cerevisiae sgs1 mgt1 strain, at 50.0 µM, active compounds read high
How it was run: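 Test agents were incubated with a DNA-repair-mutant yeast strain. Growth was then read and compared against vehicle-treated controls.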

[4] = NCI Yeast Anticancer Drug Screen. Data for the cln2 rad14 strain (AID 165);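 also: 0% = growth equal to vehicle treated cultures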; conditions: S. cerevisiae cln2 rad14 strain, at 50.0 µM, active compounds read high
How it was run: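 The screen exposed genetically defined yeast (cln2 rad14) to test compounds and scored growth inhibition relative to vehicle-treated controls.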

[5] = NCI Yeast Anticancer Drug Screen. Data for the bub3 strain (AID 167); conditions: S. cerevisiae bub3 mutant strain, at 50.0 µM, active compounds read high
How it was run: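 Part of a panel of yeast mutants defective in DNA damage repair or cell cycle regulation. Each strain is grown with compound, and inhibition is calculated relative to solvent-treated cultures.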

[6] = NCI Yeast Anticancer Drug Screen. Data for the mlh1 rad18 strain (AID 175); conditions: S. cerevisiae mlh1 rad18 strain growth inhibition; at 50.0 µM; active compounds read high
How it was run: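 Compound-treated yeast growth, normalised to vehicle controls. Strain bears defined DNA repair mutations.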

Measured: growth inhibition

Clc1ccc(CSc2ccc3nncc(SCc4ccc(Cl)cc4Cl)c3c2)c(Cl)c1
inactive: [1] 36% | [2] 5.8% | [3] 15.1% | [4] 36.8% | [5] 15.1% | [6] 17.6%

CC/C(C=O)=C\NC(=O)Nc1ccccc1
inactive: [1] 9.35% | [2] -21.6% | [3] 0.8% | [4] -22.9% | [5] -26.6% | [6] 1.1%

N#Cc1ccccc1N=Nc1nc(N)c(C(N)=O)[nH]1
inactive: [1] 22.2% | [2] 13.7% | [3] 11.2% | [4] -5.05% | [5] 4.7% | [6] 10.2%

COc1ccc(N=C2c3cc([N+](=O)[O-])ccc3-c3c2cccc3[N+](=O)[O-])cc1
inactive: [1] -5.25% | [2] -8.25% | [3] -4.1% | [4] -20.6% | [5] 3.45% | [6] -7.2%

CC1(C)OC2C(C3N(c4ccccc4)CCN3c3ccccc3)OC(n3ccc(=O)[nH]c3=O)C2O1 (configuration not stated)
inactive: [1] -37.4% | [2] -5.85% | [3] -8.35% | [4] 14.1% | [5] -2.5% | [6] -12.7%

C=CC(O)C1OC2OC(C)(C)OC2C2OC(C)(C)OC12 (configuration not stated)
inactive: [1] -2.75% | [2] 13.2% | [3] 2.7% | [4] -32.8% | [5] 21.4% | [6] 5.45%

O=C(c1ccc(Cl)cc1)c1nnc(Cl)s1
inactive: [1] -4.7% | [2] 2.2% | [3] -6.7% | [4] -10.8% | [5] 24.8% | [6] 2.3%

COCCOC(=O)CCC(C)=O
inactive: [1] 20.8% | [2] 15.1% | [3] 6.45% | [4] 7.8% | [5] -4.95% | [6] 10.7%

COc1ccc(-c2oc3cc(OC)c(OC)c(OC)c3c(=O)c2O)cc1O
inactive: [1] 62.5% | [2] 50.5% | [4] 44.8% | [5] 65.4%
active: [3] 77.6% | [6] 70.2%

O=C(O)CCCc1ccc2sc3ccccc3c2c1
active: [6] 76.8%
inactive: [1] 47.4% | [2] 32.6% | [3] 27.6% | [4] 50.5% | [5] 24.9%

CC(=O)OCCS(=O)Cc1ccccc1 (configuration not stated)
inactive: [1] -36.9% | [2] -16.5% | [3] -9.05% | [4] -41.4% | [5] 3.6% | [6] 3.15%

Cc1ccc(CC2CC(=O)c3ccccc3C2=O)cc1 (configuration not stated)
inactive: [1] -7.6% | [2] 2.95% | [3] -4.55% | [4] -13.9% | [5] 3.65% | [6] -16.4%

CC(C)=CCCc1ccc2c(c1)C(=O)c1cc3c(cc1C2=O)OCO3
inactive: [1] -13.9% | [2] 15.1% | [3] 21.1% | [4] 9.6% | [5] 10.6% | [6] -2.1%

O=C(/C=C(\Br)c1ccccc1)c1ccccc1
active: [1] 99.3% | [2] 99.5% | [3] 99.8% | [4] 99.2% | [5] 98.9% | [6] 99.3%

CC1C(=O)OC2CC[N+]3(C(=O)C(F)(F)F)CC4OC4(COC(=O)C(C)(O)C1(C)O)C23 (configuration not stated)
inactive: [1] -13.2% | [2] -32% | [3] -12.8% | [4] 2.2% | [5] 0.65% | [6] -8.9%

CCCCc1c(O)c(N=NC(N)=S)c2ccccc2c1O
inactive: [1] 14.9% | [2] 8.45% | [3] 36.8% | [4] -22.1% | [5] 32.6% | [6] 43.5%

O=[N+]([O-])c1ccc(C(O)C(c2ccccc2)S(=O)(=O)N2CCCCC2)cc1 (configuration not stated)
inactive: [1] 40.6% | [2] -2.75% | [3] 17.1% | [4] -31.9% | [5] -0.5% | [6] 24.9%

O=C(OCC1OC(OC(=O)N(c2ccccc2)c2ccccc2)C(OS(=O)(=O)c2ccc([N+](=O)[O-])cc2)C1OC(=O)c1ccccc1)c1ccccc1 (configuration not stated)
inactive: [1] 34.1% | [2] -5.05% | [3] -5.05% | [4] -10% | [5] 0.1% | [6] 24%

CCN1C(NN)=NS(=O)(=O)c2ccccc21
inactive: [1] -31.1% | [2] -7.55% | [3] -15.2% | [4] -19.9% | [5] 8.2% | [6] 10.8%

O=C1NC(=O)C(CN2C(=O)/C(=C/c3cccc(O)c3)SC2=S)C(=O)N1
inactive: [1] -55.2% | [2] -20.8% | [3] -29.7% | [4] -20.6% | [5] -20.4% | [6] -71.8%

COc1ccc2c(c1)nc1n2C(N)=Nc2ccccc2S1
inactive: [1] 44.5% | [2] 23.8% | [3] 36.2% | [4] 19.9% | [5] 58% | [6] 36.5%

Nc1nc(Cc2ccccc2)c(-c2ccccc2)c(-c2nc(N)nc(Cc3ccccc3)c2-c2ccccc2)n1
inactive: [1] -9.6% | [2] 14.4% | [3] -26.4% | [4] -5.15% | [5] -5.2% | [6] 7.85%

CC(C)C1SCC(=O)N1c1nncs1 (configuration not stated)
inactive: [1] -2.55% | [2] 22.4% | [3] 9.15% | [4] -27.8% | [5] -0.9% | [6] 5%

O=C(CCc1ccc(O)c(O)c1)OCCc1ccccc1
active: [1] 89.2% | [2] 89.8% | [3] 90.9% | [4] 88% | [5] 87.5% | [6] 89.2%

Cn1c(=O)c2c(nc(NCCNc3nc4c(c(=O)n(C)c(=O)n4C)n3C)n2C)n(C)c1=O
inactive: [1] 1.85% | [2] -3.35% | [3] -46.2% | [4] -25.1% | [5] -20.8% | [6] -31.7%

CCCCCCCCCCCCCCCCCCSCCCCCCCCCCCCCCCCCC
inactive: [1] 25.1% | [2] 2.75% | [3] -16.9% | [4] -20.4% | [5] -2.55% | [6] -17.6%

Cn1ncc2c(NCc3ccccc3)nc(Cl)nc21
inactive: [1] 6.5% | [2] -11.2% | [3] 16.4% | [4] -9.9% | [5] 5.85% | [6] 12.9%

COc1ccc(C2OCC(c3ccccc3)O2)cc1 (configuration not stated)
inactive: [1] -13.4% | [2] -7.65% | [3] -18.5% | [4] -37% | [5] 3.15% | [6] -29.1%

C=CC(=O)OCCOCCOC
inactive: [1] -21.1% | [2] -15.9% | [3] -2.35% | [4] -5% | [5] -18.6% | [6] -14.4%

COC(=O)/C=C/C(=O)N1CC(C)N(C(=O)/C=C/C(=O)OC)CC1C (configuration not stated)
inactive: [1] -8.45% | [2] -3.55% | [3] -9.2% | [4] 37.4% | [5] 1.45% | [6] -14.4%

OCCCCC1COC(c2ccccc2)O1 (configuration not stated)
inactive: [1] 2.55% | [2] -14.6% | [3] -10.9% | [4] -35% | [5] -16.6% | [6] 1.1%

NCCNc1ncnc2ccc(Cl)cc12
inactive: [1] -30.9% | [2] -13.1% | [3] -22.4% | [4] -30.5% | [5] -38.8% | [6] 5.4%

O=C(O)Cc1cc(O)c(CC(=O)O)cc1O
inactive: [1] -11.9% | [2] -21.9% | [3] -49.4% | [4] -20.4% | [5] -22.4% | [6] -4.1%

CC(=O)Nc1ncc(CCC2OCCO2)c(=O)[nH]1
inactive: [1] -0.55% | [2] -25.1% | [3] 19.6% | [4] -0.25% | [5] 7.65% | [6] 6.85%

Cc1ccc(NC(=O)CC2Sc3ccccc3NC2=O)c(C)c1 (configuration not stated)
inactive: [1] -7.6% | [2] -7.35% | [3] 7.5% | [4] -4.4% | [5] -20.3% | [6] -11.8%

CC(C)Oc1ccc(CCOC(=O)Nc2cccc3ccccc23)cc1
inactive: [1] -0.5% | [2] 0.85% | [3] 2% | [4] 6.65% | [5] 3.8% | [6] 9.5%

O=C(O)CCC1CCc2cccc(O)c2C1=O (configuration not stated)
inactive: [1] 8.4% | [2] 3.3% | [3] 2.25% | [4] 15.6% | [5] 6.5% | [6] -3.45%

Reference: PubChem BioAssay (NCI)
